Results filed as inconclusive are left out. Values without a mark were called inactive. The source made the active and inactive calls. Calls follow the shape of the dose curve; as a rule, active = well fitted cell-killing curve with a large enough effect; inconclusive = small, poorly fitted or top-dose-only effect, or effect the other way; inactive = no such curve, though single readings can be large or run the other way.
Potency is read from the fitted curve at half-maximal effect.

A short description of this test: Quantitative High-Throughput drug screen in 47 multiple myeloma cell lines against the NCATS MIPE library collection: MOLP8_DSMZ cell viability assay (AID 1918977). Also: nearly all actives have a fitted effect of over 45% in size. To be noted: MOLP8 myeloma viability, CellTiter-Glo ATP luminescence, 48 h; series mostly up to 45.8 µM; viability (% of control): at the top concentration. The text has this:
PI: Beverly A. Mock Ph.D.
Laboratory of Cancer Biology and Genetics,
Center for Cancer Research, National Cancer Institute,
National Institute of Health, Bethesda, Maryland
Drug resistance and disease progression are common in multiple myeloma (MM) patients, underscoring the need for new therapeutic combinations. […] We hypothesized that effective combinations would reduce MYC expression and enhance p16 activity. […] These preclinical data identify potentially useful drug combinations for evaluation in drug-resistant MM and reveal potential mechanisms of combined drug sensitivity.
Described herein is the primary MIPE qHTS used to cherrypick compounds. Validated compounds were then further tested for potential synergistic activiy.
[1] Peat TJ, Gaikwad SM, Dubois W, Gyabaah-Kessie N, Zhang S, Gorjifard S, Phyo Z, Andres M, Hughitt VK, Simpson RM, Miller MA, Girvin AT, Taylor A, Williams D, D'Antonio N, Zhang Y, Rajagopalan A, Flietner E, Wilson K, Zhang X, Shinn P, Klumpp-Thomas C, McKnight C, Itkin Z, Chen L, Kazandijian D, Zhang J, Michalowski AM, Simmons JK, Keats J, Thomas CJ, Mock BA. Drug combinations identified by high-throughput screening promote cell cycle transition and upregulate Smad pathways in myeloma. Cancer Lett. 2023 Aug 1;568:216284. doi: 10.1016/j.canlet.2023.216284. Epub 2023 Jun 24. PMID: 37356470; PMCID: PMC10408729.
SEQUENCE No. (e.g., 1, 2, 3, etc.); […] (e.g., Cells, Incubation, Reagent, etc.); VALUE and DESCRIPTION.
1; Cells; 5 uL; white, solid bottom 1536-well Greiner assay plate.
2; Compounds; 23 nL; Kalypsis pin tool (Wako USA) equipped with a 1536-well pin head to transfer to the assay plates.
3; Incubation; 48 hours; 37C incubation.
4; Reagent;5uL; CellTiter Glo (Promega).
5; Detector; 425V; Luminescence; Viewlux PerkinElmer.
NOTES (numbers refer to Sequence numbers above)
1. The cell-based screening methods employed in this study were like those previously published. Briefly, the corresponding myeloma cell lines were screened in 1,536-well plates with 500 cells, 5-uL per well for inhibition of cell viability (assessed by measuring ATP levels with CellTiterGlo).
2. NCATS MIPE 4.0 library of approved and investigational drugs were added using the Kalypsis pin tool. Wells treated with DMSO only for 100% viability and media only for 0% viability were used as controls.
3. The assay plates were covered and incubated for 48 hours in a 37C, 5% CO2 incubator with controlled humidity.
4. After 48 hours, CellTilter-GloTM luminescent substrate mix (Promega) reagent was added to the assay plate and plates we incubated for 5 min at room temperature.
5. Signal was measured as median relative luminescence units on a ViewLux (PerkinElmer) multiplate reader.
[1] Heske CM, Davis MI, Baumgart JT, Wilson K, Gormally MV, Chen L, Zhang X, Ceribelli M, Duveau DY, Guha R, Ferrer M, Arnaldez FI, Ji J, Tran HL, Zhang Y, Mendoza A, Helman LJ, Thomas CJ. Matrix Screen Identifies Synergistic Combination of PARP Inhibitors and Nicotinamide Phosphoribosyltransferase (NAMPT) Inhibitors in Ewing Sarcoma. Clin Cancer Res. 2017 Dec 1;23(23):7301-7311. doi: 10.1158/1078-0432.CCR-17-1121. Epub 2017 Sep 12. PMID: 28899971; PMCID: PMC6636827.
For `COc1cc2nccc(Oc3ccc(NC(=O)NC4CC4)c(Cl)c3)c2cc1C(N)=O`, the Potency is 13.2 µM (active).
`O=c1[nH]cnc2[nH]ncc12`: the “viability (% of control)” value is 86.4%.
Same read-out and setting: the value for `CS(=O)(=O)c1ccc(C(=O)Nc2ccc(Cl)c(-c3ccccn3)c2)c(Cl)c1` was 63.5%.
As for `CC(C)OC(=O)C1=CN(C(=O)c2ccc(F)c(F)c2)CC(C)(C)c2c1[nH]c1ccccc21`, the “viability (% of control)” value was 66.7%.
Take `CCC(C)(C)C(=O)O[C@H]1C[C@@H](C)C=C2C=C[C@H](C)[C@H](CC[C@@H]3C[C@@H](O)CC(=O)O3)[C@H]21`: the Potency is 13.2 µM (active).
Turning to `CCOc1cc(C(=O)Nc2ccc(Cl)c(-c3nc4ccccc4[nH]3)c2)cc(OCC)c1OCC`, the “viability (% of control)” value is 66.8%.
Still for that read-out and setting: the value for `Cc1cnc(NC(=O)C2=C(O)c3ccccc3S(=O)(=O)N2C)s1` was 83.1%.
As for `CCOC(=O)C1=C[C@]2(CC)CCCN3CCc4c(n1c1ccccc41)[C@@H]32`, the Potency was 18.7 µM (active).
Regarding `Cc1csc(NC(=O)c2sc3nc4c(c(C(F)(F)F)c3c2N)CCC4)n1`, the “viability (% of control)” value was 78.2%.
On the same count and under the same terms, the value for `CN(C)C(=O)c1ccc(S(=O)(=O)c2ccc(NC(=O)[C@@](C)(O)C(F)(F)F)c(Cl)c2)cc1` was 79.6%.
The same measure, in the same setting: the value for `COc1ccc(CCN2CCN(CCCc3ccccc3)CC2)cc1OC` was 108%.
Turning to `O=C(O)[C@@H](c1ccc(OCc2ccc3ccccc3n2)cc1)C1CCCC1`, the “viability (% of control)” value was 77.7%.
Still for that read-out and setting: with `CC(c1cc2ccccc2s1)N(O)C(N)=O` (stereo not given) the figure was 78.9%.
Regarding `CC(=O)NC(C)c1ccc(Oc2ccc(OC(C)C)cc2)cc1` (stereo not given), the Potency was 18.7 µM (active).
Take `Oc1ccc(C2CNCCc3c2cc(O)c(O)c3Cl)cc1` (stereo not given): the “viability (% of control)” value was 77.9%.
On the same count and under the same terms, the value for `OC(CCN1CCCCC1)(c1ccccc1)C1CC2C=CC1C2` (stereo not given) was 114%.
In the case of `Cc1c(CN2CCN(C(=O)C(C)C)CC2)sc2c(N3CCOCC3)nc(-c3cnc(N)nc3)nc12`, the Potency was 0.0372 µM (active).
Same read-out and setting: the value for `COc1ccc2c3n(c(=NC(=O)c4cccnc4)nc2c1OC)CCN3` was 2.64 µM (active).
With `CC(=O)Oc1ccccc1C(=O)O`, the “viability (% of control)” value was 120%.
The same measure, in the same setting: the value for `OC(CN1CCC(Cc2ccc(F)cc2)CC1)c1ccc(Cl)cc1` (stereo not given) was 94.1%; that for `O=C(O)CCc1ccc(NCc2cccc(Oc3ccccc3)c2)cc1` was 92.7%.
Same read-out and setting: the value for `COc1ccccc1-c1cccc(-c2c(O)c3cc(C#N)c(Cl)cc3[nH]c2=O)c1` was 109% [at 92.2 µM]; that for `CCCCNc1cc(C(=O)O)cc(S(N)(=O)=O)c1Oc1ccccc1` was 123%.
On the same count and under the same terms, the value for `OC[C@H](Cc1ccccc1)Nc1nc(Oc2ccc3c(c2)CCC3)nc2c1ncn2Cc1ccc(-c2ccccc2)cc1` was 72.1%; that for `CNC(=O)c1ccc(N2C(=S)N(c3ccc(C#N)c(C(F)(F)F)c3)C(=O)C2(C)C)cc1F` was 106%.
Take `CC(C)C[C@H](NC(=O)[C@@H](O)[C@H](N)Cc1ccccc1)C(=O)O`: the Potency is 20.9 µM (active).
With `CCC(C)N(C)C(=O)c1cc2ccccc2c(-c2ccccc2Cl)n1` (stereo not given), the “viability (% of control)” value is 88.9%.
On to `COc1ccc(-c2ccc3c(N4CCOCC4)nc(N4C[C@@H](C)O[C@@H](C)C4)nc3n2)cc1CO`, for which the Potency is 1.05 µM (active).
Turning to `NCCc1ccc(O)c(O)c1`, the Potency is 20.9 µM (active).
Same read-out and setting: the value for `CCN(c1ccccc1)c1cc(NC)[n+](C)c(C)n1` was 2.09 µM (active).
For `COc1c(Cl)cc2c([nH]c3cnccc32)c1NC(=O)c1cccnc1C`, the “viability (% of control)” value was 105%.
With `NC(N)=NC(=O)c1nc(Cl)c(N)nc1N`, the “viability (% of control)” value is 110%.
As for `Cc1cc(-c2ccc(CC(=O)Nc3ccc(-c4cccnc4)cc3)cc2)ccn1`, the “viability (% of control)” value was 83.3%.
The same measure, in the same setting: with `CN[C@@H](C)C(=O)N[C@H]1CCCC[C@H]2CC[C@@H](C(=O)N[C@@H](c3ccccc3)c3cn(CCCCc4ccc(CCCCn5cc([C@@H](NC(=O)[C@@H]6CC[C@@H]7CCCC[C@H](NC(=O)[C@H](C)NC)C(=O)N76)c6ccccc6)nn5)cc4)nn3)N2C1=O` the figure was 114%.
For the compound `COc1ccc(COc2cc3oc(=O)c4cc(C(C)O)ccc4c3cc2OC)cc1` (stereo not given), the Potency is 18.7 µM (active).
With `COc1ccc(CC2=NN3C([C@@H](CCc4ccccc4)[C@@H](C)O)=NC(C)C3C(=O)N2)cc1OC` (stereo not given in full), the “viability (% of control)” value is 114%.
The same measure, in the same setting: the value for `CCn1cc(C(=O)O)c(=O)c2cc(F)c(N3CCNC(C)C3)c(F)c21` (stereo not given) was 96.2%; that for `Nc1cccc(S(=O)(=O)N2CCCN(S(=O)(=O)c3ccc4c(c3)OCCO4)CC2)c1` was 109%.
On to `CO[C@@H]1[C@H](N(C)C(=O)c2ccccc2)C[C@H]2O[C@]1(C)n1c3ccccc3c3c4c(c5c6ccccc6n2c5c31)C(=O)NC4`, for which the Potency was 1.32 µM (active).
As for `CCOC(=O)N[C@@H]1CC[C@@H]2[C@@H](C1)C[C@H]1C(=O)O[C@H](C)[C@H]1[C@@H]2C=Cc1ccc(-c2cccc(F)c2)cn1`, the “viability (% of control)” value is 72%.
